KB-V1 MDR tox: kills drug-selected multidrug resistant KB-V1 cells. KB-V1 MDR cells viability, CellTiter-Glo, 72 h. Potency, µM (highest dose often 46.1 µM), actives largely listed as cytotoxic. 3.4% of 400,000 active. AID 1347076; further: nearly all actives have a fitted effect of over 60% in size
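KB-V1 cells (P-gp-expressing MDR subline of KB-3-1) in phenol-red-free DMEM with 10% FBS were exposed to library compounds over a concentration series for 72 h at 37 degrees C. Viability read by CellTiter-Glo luminescence; concentration-effect curves fitted after normalization.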
HT1080 IDH1KD tx: kills HT-1080 cells with IDH1 knockdown; Potency, µM (doses to about 46.1 µM), most hits filed as cytotoxic; HT-1080 IDH1 knockdown viability, ATP luminescence, 48 h; 2% of 360,000 active
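Knockdown cells (IDH1KD HT-1080) received compounds 2 h after plating at 750 cells/well and were kept 48 h at 37 °C in 5% FBS RPMI. A CellTiter-Glo luminescence read gave % activity for curve fitting.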
ATXN viability: reduces viability in counter-screen for ATXN expression inhibitors | Potency, µM (highest dose often 56.7 µM), hits mostly cytotoxic | S2 cells (HEK-293 line with an ATXN2-luciferase reporter) viability, CellTiter-Fluor protease fluorescence, 24 h | 0.49% of 400,000 active | AID 651635; further: nearly all actives have a fitted effect of over 40% in size
HT1080-NT tox: kills 2HG-producing HT-1080-NT fibrosarcoma cells. 1.6% of 360,000 active. Potency, µM (top dose mostly 46.1 µM), hits mostly cytotoxic. HT-1080-NT fibrosarcoma viability, CellTiter-Glo ATP luminescence, 48 h. AID 686970;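 further: NT is the 2HG producing partner of a matched IDH1 knockdown line; nearly all actives have a fitted effect of over 55% in size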
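HT-1080-NT fibrosarcoma cells (2HG-overproducing), 750 cells/well in RPMI with 5% FBS, dosed after 2 h and incubated 48 h at 37C. CellTiter-Glo luminescence normalized to DMSO and no-cell wells; concentration-response curves fitted and classed.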
ATXN2 expr inh: reduces ATXN2 reporter expression in HEK-293 cells | HEK-293 ATXN2-luciferase reporter, luminescence, 24 h | Potency, µM (top dose mostly 57 µM), hits mostly inhibitors | 0.72% of 360,000 active; further: nearly all actives have a fitted effect of over 55% in size
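qHTS (up to 57 uM final) was run with 24 h compound exposure of reporter cells at 37 °C. Each well was multiplexed: SteadyGlo luminescence measured ATXN2-luciferase expression after a fluorogenic Gly-Phe-AFC viability readout (25 uM final).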
KB-3-1 tox: KB-3-1 parental cell cytotoxicity; KB-3-1 viability, CellTiter-Glo ATP luminescence, 72 h; Potency, µM (series often up to 46.1 µM), actives largely listed as cytotoxic; 1.4% of 400,000 active; AID 1347075; further: nearly all actives have a fitted effect of over 60% in size
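Cytotoxicity measured as CellTiter-Glo luminescence after 72 h at 37 C. Compound titrations were pinned onto drug-naive KB-3-1 parental adenocarcinoma cells grown in DMEM with 10% FBS, and normalized data fitted to concentration-response curves.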
Numbers stand for hits; n = inactive; u = inconclusive; x = not tested or not shown; ! = not active in a repeat. A selection: hits, their analogues and other compounds. The true share with any hit is near 6.2%. The call rests on the fitted dose curve; in most records, active means well fitted curve in the direction sought with a large enough effect; inconclusive means small, poorly fitted or top-dose-only effect, or another doubt; inactive means no such curve, though single readings can be large; an effect the other way counts as inactive or inconclusive.

SMILES	KB-V1 MDR tox	HT1080 IDH1KD tx	ATXN viability	HT1080-NT tox	ATXN2 expr inh	KB-3-1 tox
CCOc1ccc(-c2nnn(CC(=O)NCc3ccco3)n2)cc1	u	n	n	n	n	u
CCOc1ccc(C2C(C#N)=C(C)NC3=C2C(=O)c2ccccc23)cc1 (centres undefined)	u	n	n	n	u	n
CN(C)C(=O)c1ccc2c(c1)N(CC(=O)NCc1ccccc1Cl)C(=O)C1CCCCN21 (centres undefined)	n	x	n	x	n	n
CCN1CCN(c2nn3c(=O)c4ccccc4nc3c3ccccc23)CC1	u	u	n	u	n	u
CCC1CN(CC(=O)NCc2ccc3c(c2)OCO3)Cc2ccc(Cl)cc2O1 (centres undefined)	x	x	n	x	x	x
O=C(NCC1Cc2cccc(-c3ncccn3)c2O1)C1CCOC1 (centres undefined)	x	x	n	x	x	x
Cc1ccc(N2C(=O)C3C4C=CC(CNC(=S)Nc5cccc(Cl)c5)(O4)C3C2=O)cc1 (centres undefined)	12µM	n	n	n	n	n
CC(C)(C)NC(=O)C(c1ccco1)N(C(=O)c1csnn1)c1ccccc1 (centres undefined)	15µM	n	n	n	n	n
COc1cccc(/C=C2\SC(=S)N(CCCC(=O)N(CCO)c3ccccc3)C2=O)c1	u	u	u	u	22µM	u
Cn1c(SCC2CCCO2)nnc1C1CCN(Cc2ccco2)CC1 (centres undefined)	x	x	n	x	x	x
Cc1c(C(=O)N2CC3CCC2C3)sc2ncnc(NCCc3ccccn3)c12 (centres undefined)	x	x	n	x	x	x
COc1ccc(OC)c(N2C(=O)CC(Cc3ccc(Cl)cc3)C2=O)c1 (centres undefined)	n	n	n	n	n	n
O=C(Cc1ccccc1Cl)Nc1cc(S(=O)(=O)N2CCOCC2)ccc1N1CCOCC1	16µM	n	n	n	n	n
CN(C)S(=O)(=O)c1ccc(C(=O)Nc2ccccc2[N+](=O)[O-])cc1	u	n	n	n	n	n
Cc1cccc(-c2nc(S(=O)(=O)c3ccc(F)cc3)c(N3CCN(c4ccccc4)CC3)o2)c1	n	x	x	x	x	n
Cc1cc(C)c(OCC(=O)Nc2cccc(-c3nc4ncccc4o3)c2)c(Br)c1	u	x	n	x	n	n
COc1ccc(N2CCN(C(=O)c3cccc(S(=O)(=O)N4CCc5ccccc54)c3)CC2)cc1	n	n	n	n	u	n
Cc1cccc(C)c1OCC(=O)Nc1oc(-c2ccccc2)c(-c2ccccc2)c1C#N	16µM	n	n	u	n	u
CCC1CN(Cc2cn[nH]c2-c2ccccc2)Cc2cc(OC)ccc2O1 (centres undefined)	x	x	n	x	x	x
CSc1nccc(-c2cc(Cl)c3c(c2)CC(CNC(=O)c2ccc(C)nc2)O3)n1 (centres undefined)	x	x	n	x	x	x
Brc1cccc(-c2nnc3sc(CN4CCC5(CC4)OCCO5)cn23)c1	20.6µM	n	n	n	n	n
CCOc1ccc(CNC(=O)c2sc3nc(C)cc(C)c3c2-n2cccc2)cc1	n	x	n	x	n	u
O=C(NC1CCC(n2cc(C(=O)NC3CC3)nn2)CC1)C(=O)c1ccccc1 (centres undefined)	x	x	n	x	x	x
O=C(OCC(=O)N1CCN(S(=O)(=O)c2ccc(Cl)cc2)CC1)c1cccc(OC(F)F)c1	n	n	n	n	n	n
Clc1ccccc1-c1nc2ccccc2c2nc3ccccc3n12	4.11µM	n	n	n	n	u
SMILES	KB-V1 MDR tox	HT1080 IDH1KD tx	ATXN viability	HT1080-NT tox	ATXN2 expr inh	KB-3-1 tox
Cc1ccc2[nH]c(CN3CCC(CO)(CC4CCCCO4)CC3)c(C)c2c1 (centres undefined)	u	13µM	n	u	n	n
CCOC(=O)CC(NS(=O)(=O)c1ccc2[nH]cc(C(=O)O)c(=O)c2c1)c1ccc(OCC)c(OC)c1 (centres undefined)	n	n	n	n	n	n
C=CCn1c(=O)c2c(nc3n2CCN3c2cccc(Cl)c2C)n(C)c1=O	8.2µM	n	n	n	n	n
COc1ccc(-c2cc(C(F)(F)F)n3nc(C(=O)N4CCCCC4)cc3n2)cc1OC	10µM	n	n	n	n	u
O=C(Oc1c(CN2CCOCC2)cc(Cl)c2cccnc12)c1ccccc1F	u	u	x	u	u	18.4µM
O=C(CSCc1ccccc1)N1CCN(c2ccccc2)CC1	n	n	n	n	n	n
Cn1c(SCC(=O)N2CCN(Cc3ccccc3)CC2)nnc1-c1ccncc1	n	n	n	n	n	n
CCC(C)NC(=O)c1ccc2nc(-c3ccco3)c(-c3ccco3)nc2c1 (centres undefined)	n	x	x	x	x	n
Cc1ccc(Cn2ccc(NC(=O)c3cc(-c4ccc(Cl)cc4)on3)n2)cc1	n	n	n	n	n	n
COc1cc2ccccc2cc1C(=O)Nc1ccccc1N1CCN(S(C)(=O)=O)CC1	4.1µM	n	n	n	n	n
O=C1CN(C(=O)c2c(F)cccc2Cl)C(c2ccc(F)cc2)c2cc(Br)ccc2N1 (centres undefined)	n	x	u	x	u	n
Cc1ccc(S(=O)(=O)N(Cc2c(F)cccc2Cl)C(=O)N2CCN(C)CC2)cc1	n	n	n	n	n	n
CN(C)CCCN=c1c2ccccc2n(C)c2[nH]c(=O)n(C)c(=O)c12	x	x	x	x	17µM	x
COC(=O)c1ccc(NC(=O)N2CCN(c3nnc(C)c4c(C)n(-c5ccccc5)nc34)CC2)cc1	n	x	n	x	n	n
Cc1ccccc1NC(=S)N(C)Cc1cn(C)c2ccccc12	18µM	n	n	n	n	n
COc1ccc(OC)c(N2C(=O)CC(Cc3cc(C)cc(C)c3)C2=O)c1 (centres undefined)	u	u	n	u	n	6.5µM
CCOC(=O)c1[nH]c(C)c(CCC(=O)Nc2cc(Cl)c(OC)cc2OC)c1C	u	x	n	x	n	n
O=S(=O)(c1ccccc1)c1cnc(-c2cccnc2)nc1-c1ccc(Cl)c(Cl)c1	6.5µM	n	n	n	n	n
CCNC(=S)NNC(=O)c1csc(CC)c1	n	n	n	n	n	u
O=C(CSc1nc2ccccc2c2nc(-c3ccccc3)nn12)Nc1ccc(Br)cc1	n	x	n	x	n	n
Cc1csc2nc(O)c(C(=O)NCCCN3CCCC3=O)c(=O)n12	18µM	n	n	n	n	n
CC(C)c1ccc(OCC(O)CNC(C)c2ccccc2)cc1 (centres undefined)	n	18.4µM	n	23.1µM	n	u
O=c1cc(O)c2c(=O)n(-c3ccccc3)c3c(c2o1)CCCCC3	16µM	n	n	n	n	n
COc1ccc(-c2noc(C3CCCN(C(=O)c4ccccc4OC)C3)n2)cc1OC (centres undefined)	n	n	n	n	n	n
Cc1cc(C(=O)COc2cccnc2[N+](=O)[O-])c(C)n1Cc1ccco1	u	20.6µM	n	u	n	u
COc1cc2c(-c3ccc(O)cc3)nc3c(c(C)nn3-c3ccccc3)c2cc1OC	3.66µM	n	u	n	n	u
CCC1=Nc2cc(C(=O)NC3CCCC3)ccc2Sc2ccc(Cl)cc21	2.91µM	x	u	x	n	5.8µM
